Source: PubChem BioAssay AID485281 (National Center for Advancing Translational Sciences (NCATS), 2010)
Among all 350,000 compounds or so, about 260 (0.074%) were called active. Entries that show only a call come without a potency. About 8% were inconclusive and are not listed. Calls come from the whole dose curve; as a rule, active = well fitted inhibition curve with a large enough effect; inconclusive = small, poorly fitted or top-dose-only effect; inactive = no such curve, though single readings can be large or run the other way. The full list was thinned out, with actives kept by preference.

These molecules were tested against Ferritin light chain (Equus caballus) (UniProt P02791) (assay: qHTS Assay for Identification of Novel General Anesthetics). Conditions: apoferritin/1-aminoanthracene competitive binding, fluorescence; series mostly up to 77.5 µM.
Method in brief: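 Horse-spleen apoferritin (10 uM) was mixed with 50% saturated 1-aminoanthracene in PBS, exposed to compounds for 10 min at room temperature, and read for fluorescence (ex 380 nm, em 535 nm). Competitive displacement was fitted with a four-parameter Hill equation.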
Note: nearly all actives have a fitted effect of over 20% in size.
Potency is the fitted concentration of half-maximal effect.

Chain of Ferritin light chain (Equus caballus) (P02791 2-175 limits assumed): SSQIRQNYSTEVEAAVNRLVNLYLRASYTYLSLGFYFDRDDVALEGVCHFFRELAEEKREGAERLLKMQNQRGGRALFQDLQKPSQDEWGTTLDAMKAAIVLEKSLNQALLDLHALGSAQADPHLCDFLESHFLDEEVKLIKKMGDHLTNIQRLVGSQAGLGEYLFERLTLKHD

| SMILES | Potency |
| --- | --- |
| O=C(NCCCN1CCN(c2cccc(Cl)c2)CC1)c1nnc(Cc2ccc(F)cc2Cl)o1 | inactive |
| CC(C)c1ccc(NC(=O)Cn2c3ncccc3c(=O)n2-c2ccccc2)cc1 | inactive |
| CC(=O)c1ccc(NC(=O)CSc2c(C(C)C)cnc3c2c(=O)n(C)c(=O)n3C)cc1 | inactive |
| COc1cc(NC(=O)c2cc3ccc4cccnc4c3[nH]2)cc(OC)c1OC | inactive |
| COc1ccc(-c2cn3c(C)c(C(=O)Nc4cc(C)cc(C)c4)sc3n2)cc1 | inactive |
| CCOC(=O)Cn1c(=O)n(C2CCCCC2)c2nc(-c3cccc(OC)c3)nc(C(N)=O)c21 | inactive |
| O=C(Nc1ccccc1N1CCCC1)c1ccc2ccccc2c1 | inactive |
| CC(C)c1ccc(NC(=O)c2ccc(Cn3nc(N4CCN(c5ccccc5)CC4)ccc3=O)o2)cc1 | inactive |
| CCCn1c2ccccc2c2cnn(CC(=O)N(C)c3ccccc3CC)c(=O)c21 | inactive |
| Cn1c(C(=O)N2CCC(C(=O)N3CCN(c4ccccc4)CC3)CC2)cc2sccc21 | inactive |
| COC(=O)c1ccc(NC(=O)CCc2c(C)nn(-c3ccc(N4CCCC4)nn3)c2C)cc1 | inactive |
| CN(C)CCCn1c(-c2ccc(Cl)cc2)csc1=Nc1ccccc1 | inactive |
| Cc1cc(OCC(=O)NCC2(N(C)C)CCCCC2)cc(C)c1Cl | inactive |
| O=S(=O)(c1ccccc1)c1nc(-c2ccc(Cl)cc2Cl)oc1N1CCCCC1 | inactive |
| COc1ccc(-c2nc3nc(C)cc(C)n3c2Nc2c(C)cccc2C)cc1 | inactive |
| COc1ccc(N2CCN(C(=O)C3CCCN(C(=O)c4cc5sccc5n4C)C3)CC2)cc1 (configuration not stated) | inactive |
| COc1cccc(C(c2c(O)cc(C)n(Cc3ccco3)c2=O)N2CCN(c3ccccc3)CC2)c1 (configuration not stated) | inactive |
| O=c1c(/C=N/O)coc2ccc(Cl)cc12 | inactive |
| CSc1ccc(CCNC(=O)c2ccc3c(c2)nc2n3CCOC2)cc1 | inactive |
| COc1ccc(OC)c(NC(=O)/C=C/c2ccc(C)o2)c1 | inactive |
| C=CC(=O)c1ccc2ccccc2c1 | 17.8 µM (active) |
| O=S(=O)(NCC(c1ccccc1)N1CCc2ccccc21)c1ccccc1 (configuration not stated) | inactive |
| CCCOc1ccc(C(=O)Nc2ccc3oc(-c4cccc(Cl)c4Cl)nc3c2)cc1 | inactive |
| CCN1CCN(c2ncc3c(n2)CC(c2ccccc2O)CC3=O)CC1 (configuration not stated) | inactive |
| Cc1ccc2nc(CN3CCN(S(=O)(=O)c4ccc(C)c(C)c4)CC3)oc2c1 | inactive |
| COc1ccc(NC(=O)CCN2CCN(CCO)CC2)cc1 | inactive |

| SMILES | Potency |
| --- | --- |
| CCC1CN(S(=O)(=O)c2cc(-c3cc(C)no3)ccc2C)c2cc(C)ccc2O1 (configuration not stated) | inactive |
| Cc1ccc(CCNC(=O)c2ccc(CS(=O)(=O)Cc3cccc(C)c3)o2)cc1 | inactive |
| CCc1cccc(C)c1NS(=O)(=O)c1ccc(-c2cc(C)no2)s1 | inactive |
| CC1Cc2ccccc2N1C(=O)CSc1nnc(C2CC2)n1C (configuration not stated) | inactive |
| CCCCCCSc1nsc(N)n1 | 8.91 µM (active) |
| COc1cc(C(=O)Nc2ccc(-n3c(C)nc4ccccc4c3=O)cc2)cc(OC)c1OC | inactive |
| CSc1ccc(C2c3c(oc4ccccc4c3=O)C(=O)N2CCCN2CCOCC2)cc1 (configuration not stated) | inactive |
| CCC(=O)N1c2ccccc2CC1C(=O)N1CCN(c2ccccc2F)CC1 (configuration not stated) | inactive |
| COc1cccc(Cn2c(SCc3ccc(C(=O)N4CCC(C)CC4)cc3)nc3ccncc32)c1 | inactive |
| COc1ccc(NC(=O)c2ccco2)cc1NC(=O)COc1ccc(C)c(C)c1 | inactive |
| Cc1cc(=O)n(CC(=O)Nc2cccc([N+](=O)[O-])c2)c(-n2nc(C)cc2C)n1 | inactive |
| Cc1ccc(S(=O)(=O)NCCc2nnc3ccc(SCc4cccnc4)nn23)cc1 | inactive |
| COc1ccc(OCC(=O)Nc2cccc(C(=O)OCc3cc(=O)n4nc(C)sc4n3)c2)cc1 | inactive |
| CCCNC(=O)c1ccc2c(c1)ncn2-c1ccc(C)cc1C | inactive |
| COCCNS(=O)(=O)c1cc(-c2nn3c(C)nnc3c3ccccc23)ccc1C | inactive |
| Cc1ccc(F)c(NC(=O)CCc2ccccc2)c1 | 12.6 µM (active) |
| CCCSc1nsc(N)n1 | inactive |
| CCOc1cc(-c2nnc(SCC(=O)NC3CCCCC3)nc2-c2ccc(OC)c(OCC)c2)ccc1OC | inactive |
| CCc1cccc(NC(=O)CSc2nccn2C)c1 | inactive |
| CC1=C(C(=O)OCC2CCCCC2)C(c2c(F)cccc2Cl)CC(=O)N1 (configuration not stated) | inactive |
| COc1ccc(-n2ccnc(NCCc3ccc(Cl)cc3)c2=O)cc1OC | inactive |
| Cc1ccc(C(=O)N2CCCC2)c(F)c1F | inactive |
| O=C(NCC(c1ccc2c(c1)OCO2)N1CCN(c2ccccc2)CC1)C(=O)Nc1ccccc1F (configuration not stated) | inactive |
| COc1ccc(Cl)cc1NC(=O)CCn1c(=O)c2cccn2c2ccccc21 | inactive |
| O=S(=O)(NCCc1nnc2ccc(SCc3ccc(Cl)cc3Cl)nn12)c1ccccc1 | 17.8 µM (active) |
| CC(C)c1ccc(S(=O)(=O)Nc2ccc(O)c(Sc3nc4ccccc4s3)c2)cc1 | inactive |
